Measurements published in the supplement of paper PMC13380429.

System: Vero E6 infected with SARS-CoV-2
Assay: inhibition of SARS-CoV-2 cytopathic effect; higher = more antiviral protection, active = above 15
Conditions: 48 h

Measured: inhibition of SARS-CoV-2 cytopathic effect

O=c1ccc2cc3ccoc3cc2o1 [psoralen]
inactive: 1 nM -1.78% | 8.33 nM 1.39% | 100 nM 1.55% | 833.33 nM 0.22% | 10000 nM -0.41%

NC(=O)CN1C=CCC(C(N)=O)=C1 [caricotamide]
inactive: 1 nM 0.48% | 8.33 nM 2.71% | 100 nM 1.14% | 833.33 nM -1.91% | 10000 nM 0.44%

NC(=O)N1c2ccccc2CC(=O)c2ccccc21 [oxcarbazepine]
inactive: 1 nM 0.74% | 8.33 nM 3.71% | 100 nM 4.19% | 833.33 nM -0.85% | 10000 nM 4.57%

c1ccc(CNCc2ccc(CN3CCCNCCNCCCNCC3)cc2)nc1
inactive: 1 nM 0.27% | 8.33 nM 1.15% | 100 nM 3.41% | 833.33 nM 1.72% | 10000 nM 2.99%

CCCN1CCC[C@@H]2Cc3nc(N)ncc3C[C@H]21 [quinelorane]
inactive: 1 nM 0.91% | 8.33 nM -0.4% | 100 nM 0.8% | 833.33 nM -1.2% | 10000 nM -1.06%

CCOC(=O)Nc1ccc(NCc2c(C)cc(C)cc2C)cc1N
inactive: 1 nM 0.63% | 8.33 nM 1.07% | 100 nM -0.41% | 833.33 nM -0.67% | 10000 nM 2.16%

O=C(Nc1ccc(N2CCC(C(=O)N3CCOCC3)CC2)cc1)c1cnc(Oc2ccccc2)nc1
inactive: 1 nM 0.64% | 8.33 nM 1.26% | 100 nM 2.38% | 833.33 nM 1.19% | 10000 nM -0.78%

C[N+]1(C)CCC(OC(=O)C(O)(c2ccccc2)C2CCCC2)C1 (stereo not given) [glycopyrrolate]
inactive: 1 nM -3.43% | 8.33 nM -1.27% | 100 nM -0.55% | 833.33 nM -0.2% | 10000 nM -1.06%

CN(C)CCOc1ccc(/C(=C(/CCCl)c2ccccc2)c2ccccc2)cc1 [toremifene]
active: 10000 nM 23.7%
inactive: 1 nM 1.37% | 8.33 nM 1.85% | 100 nM 1.34% | 833.33 nM 2.22%

CCCCC1CCC(c2nc(-c3ccncc3)no2)CC1 (stereo not given)
inactive: 1 nM 1.12% | 8.33 nM 0.82% | 100 nM -0.05% | 833.33 nM 0.32% | 10000 nM 2.33%

COc1ccc(OC)c([C@@H](O)CNC(=O)CN)c1 [midodrine]
inactive: 1 nM 1.29% | 8.33 nM 3.25% | 100 nM -1.42% | 833.33 nM 0.19% | 10000 nM -0.39%

CCOC(=O)N[C@@H]1CC[C@@H]2[C@@H](C1)C[C@H]1C(=O)O[C@H](C)[C@H]1[C@H]2/C=C/c1ccc(-c2cccc(F)c2)cn1 [vorapaxar]
inactive: 1 nM -1.52% | 8.33 nM -0.15% | 100 nM -0.3% | 833.33 nM -0.44% | 10000 nM 0.22%

NC(=O)[C@@H](CCC(F)(F)F)N(Cc1ccc(-c2ncon2)cc1F)S(=O)(=O)c1ccc(Cl)cc1 [avagacestat]
inactive: 1 nM 0.74% | 8.33 nM -2.98% | 100 nM -5.03% | 833.33 nM -4.21% | 10000 nM -6.12%

CC1(C)O[C@@H]2[C@@H](CO[C@@]3(COS(N)(=O)=O)OC(C)(C)O[C@@H]23)O1 [topiramate]
inactive: 1 nM -1.19% | 8.33 nM 1.71% | 100 nM -2.21% | 833.33 nM 0.74% | 10000 nM -0.18%

OC(CN1CCN(c2cccc(Cl)c2)CC1)C(c1ccccc1)c1ccccc1 (stereo not given)
inactive: 1 nM 2.69% | 8.33 nM 4.95% | 100 nM 2.68% | 833.33 nM 1.94% | 10000 nM 3.63%

COc1cc(OC)cc(C(=O)NNC(=O)Nc2cccc3ccccc23)c1
inactive: 1 nM 0.29% | 8.33 nM -2.09% | 100 nM -1.74% | 833.33 nM 2.71% | 10000 nM -1.92%

CC(C)NCC(O)c1ccccc1Cl (stereo not given) [clorprenaline]
inactive: 1 nM 2.05% | 8.33 nM 1% | 100 nM 0.74% | 833.33 nM 1.39% | 10000 nM -1.17%

CN(C)CCN1C(=O)c2cccc3cc(N)cc(c23)C1=O [amonafide]
inactive: 1 nM 4.04% | 8.33 nM 2.14% | 100 nM 1.57% | 833.33 nM 3.27% | 10000 nM -6.16%

CCOC(N)=O [urethane]
inactive: 1 nM -3.1% | 8.33 nM -4.31% | 100 nM -0.41% | 833.33 nM -2.2% | 10000 nM 1.53%

COC(=O)C1=CO[C@@H](O[C@@H]2O[C@H](CO)[C@@H](O)[C@H](O)[C@H]2O)[C@@H]2C(CO)=CC[C@H]12 [geniposide]
inactive: 1 nM -1.56% | 8.33 nM -1.45% | 100 nM -10.1% | 833.33 nM -17% | 10000 nM -18.6%

O=c1ccc2ccc(O)c(O)c2o1 [daphnetin]
inactive: 1 nM -1.96% | 8.33 nM 2.35% | 100 nM -2.13% | 833.33 nM 4.54% | 10000 nM 2.15%

CS(=O)(=O)CCNCc1ccc(-c2ccc3ncnc(Nc4ccc(OCc5cccc(F)c5)c(Cl)c4)c3c2)o1 [lapatinib]
inactive: 1 nM -1.4% | 8.33 nM 0.42% | 100 nM -3.11% | 833.33 nM -11.4% | 10000 nM -7.81%

CN/C(=N\c1ccc(C2=NNC(=O)CC2C)cc1)NC#N (stereo not given) [siguazodan]
inactive: 1 nM 1.52% | 8.33 nM 1.14% | 100 nM -0.26% | 833.33 nM 1.67% | 10000 nM -1.34%

CCCC(=O)O[C@]1(C(=O)CCl)[C@@H](C)C[C@H]2[C@@H]3CCC4=CC(=O)C=C[C@]4(C)[C@@]3(F)C(=O)C[C@@]21C [clobetasone-butyrate]
inactive: 1 nM -0.68% | 8.33 nM -1.04% | 100 nM -5.39% | 833.33 nM -1.94% | 10000 nM 0.48%

C[C@@H](O)[C@H]1C(=O)N2C(C(=O)O)=C([C@H]3CCCO3)S[C@H]12 [faropenem]
inactive: 1 nM -0.32% | 8.33 nM -0.11% | 100 nM 1.66% | 833.33 nM 0.92% | 10000 nM 1.61%

CN1[C@@H]2CC[C@H]1C[C@@H](OC(=O)[C@H](CO)c1ccccc1)C2 [hyoscyamine]
inactive: 1 nM 1.06% | 8.33 nM -0.12% | 100 nM 0.93% | 833.33 nM -0.12% | 10000 nM -0.51%

C[C@H](Nc1cc2c(-c3ccc4c(c3)OCO4)noc2cn1)c1ccccc1
inactive: 1 nM 0.3% | 8.33 nM -0.01% | 100 nM -0.1% | 833.33 nM -0.91% | 10000 nM -1.26%

Cc1nc(N)sc1CCN [amthamine]
inactive: 1 nM -1.84% | 8.33 nM -1.83% | 100 nM -2.06% | 833.33 nM 0.97% | 10000 nM 0.76%

Cc1ccc(-c2ccc(F)cc2COc2ccc(CCC(=O)O)cc2)cc1
inactive: 1 nM -2.64% | 8.33 nM 0.79% | 100 nM -1.34% | 833.33 nM 0.38% | 10000 nM -1.53%

CC(C)NCCN(C(C)C)S(=O)(=O)c1ccc(Cl)cc1Cl
inactive: 1 nM 1.45% | 8.33 nM -1.25% | 100 nM 0.74% | 833.33 nM -2.09% | 10000 nM -5.49%

Cc1ccc(-c2cc(C(F)(F)F)nn2-c2ccc(S(N)(=O)=O)cc2)cc1 [celecoxib]
inactive: 1 nM 1.41% | 8.33 nM 1.32% | 100 nM 1.91% | 833.33 nM 1.62% | 10000 nM -4.95%

CCc1nn(CCCN2CCN(c3cccc(Cl)c3)CC2)c(=O)n1CCOc1ccccc1 [nefazodone]
inactive: 1 nM -0.85% | 8.33 nM 0.31% | 100 nM -12.7% | 833.33 nM 0.6% | 10000 nM -2.21%

CCc1c2c(nc3ccc(OC(=O)N4CCC(N5CCCCC5)CC4)cc13)-c1cc3c(c(=O)n1C2)COC(=O)[C@]3(O)CC [irinotecan]
inactive: 1 nM -2.2% | 8.33 nM 1.89% | 100 nM 1.85% | 833.33 nM 1.56% | 10000 nM -0.23%

C=C1/C(=C\C=C2/CCC[C@]3(C)[C@@H]([C@H](C)/C=C/[C@@H](O)C4CC4)CC[C@@H]23)C[C@@H](O)C[C@@H]1O [calcipotriol]
inactive: 1 nM -0.16% | 8.33 nM 1.94% | 100 nM -0.66% | 833.33 nM 0.91% | 10000 nM 3.83%

Oc1c(Cl)cc(Cl)c2cccnc12 [chloroxine]
inactive: 1 nM 2.69% | 8.33 nM 2.44% | 100 nM 1.43% | 833.33 nM -0.59% | 10000 nM -0.15%

CCOC(=O)C1=C(C)NC(C)=C(C(=O)OCC)C1c1ccccc1/C=C/C(=O)OC(C)(C)C [lacidipine]
inactive: 1 nM 2.1% | 8.33 nM -0.72% | 100 nM 0.07% | 833.33 nM 3.01% | 10000 nM 3.85%

N#Cc1c(N(CC(=O)O)CC(=O)O)sc(C(=O)O)c1CC(=O)O [Strontium Ranelate]
inactive: 1 nM 1.28% | 8.33 nM 2.01% | 100 nM 0.58% | 833.33 nM 5.99% | 10000 nM 1.75%

C[C@H](NC(=O)C(C)(C)Oc1ccc(C(F)(F)F)cn1)[C@@H](Cc1ccc(Cl)cc1)c1cccc(C#N)c1 [taranabant]
inactive: 1 nM -0.8% | 8.33 nM 0.33% | 100 nM -2.11% | 833.33 nM 1.39% | 10000 nM -5.97%

CCOc1ccc2nc(SCCN3CCOCC3)[nH]c2c1 [afobazole]
inactive: 1 nM 0.28% | 8.33 nM 0.47% | 100 nM -1.23% | 833.33 nM -0.04% | 10000 nM 1.56%

Clc1cccc(Cl)c1NC1=NCCN1 [clonidine]
inactive: 1 nM -0.43% | 8.33 nM -2.8% | 100 nM -3.01% | 833.33 nM 0.52% | 10000 nM -5.58%
